# Laboratory results reported in PubChem BioAssay.
# Active and inactive are the calls of the source.
# Test system: wheat germ agglutinin (Triticum aestivum), Alexa647-labelled
# Test: Alexa647-WGA lectin binding to printed small molecules – biochemical, small-molecule microarray, 635/667 nm fluorescence, artefact control for SMM control-protein annotation, profiling panel (AID 1140);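 note: score merges 667 nm feature emission with signal to noise over triplicate slides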
# Settings: WGA-A647 binding, 635 nm fluorescence, higher = more signal
row,Structure (SMILES),composite z-score
1,CC(=O)NCCCC[C@@H]1NC(=O)[C@@H]2C[C@H](C(=O)NCCCCCCN)[C@H](c3cccc(OCCO)c3)N2C1=O,1.11
2,CN(C)CCCCNC(=O)[C@H]1C[C@H]2C(=O)N[C@@H](CCCC[N+](C)(C)C)C(=O)N2[C@H]1c1ccc(O)cc1,0.0976
3,CC(C)N1CC=CC23O[C@@H]4/C=C\CCCOC(=O)C4[C@H]2C(=O)N(CCCCCCO)[C@@H]3C1=O (some centres not stated),-0.724
4,O=C(CS)NCCCCCCNC(=O)[C@@H]1C[C@@H]2C(=O)NCC(=O)N2[C@@H]1c1ccc(O)cc1,-0.498
5,COc1ccc([Si](C)(C)[C@H]2[C@H](CCO)O[C@@]3(C(=O)N(Cc4ccccc4)c4ccc(N5C(=O)c6ccccc6Oc6ccccc65)cc43)[C@@H]2C)cc1,1.23
6,NC(=O)[C@H]1[C@@H]2C(=O)O[C@@H](c3ccccc3)[C@@H](c3ccccc3)N2[C@@H](c2ccc(O)cc2)[C@]12C(=O)Nc1ccccc12,-1.03
7,[N-]=[N+]=NCc1ccccc1[C@@H]1OC(c2ccc(OCCCO)cc2)=N[C@]1(Cc1ccccc1)C(=O)NCCN1CCOCC1,0.721
8,O=C1C2C=CC(C(O)c3ccc4c(c3)OCO4)N(Nc3ccccc3)C2C(=O)N1c1ccccc1 (configuration not stated),0.942
9,O=C(CS)NCCCCCNC(=O)[C@@H]1C[C@@H]2C(=O)N[C@@H](Cc3ccccc3)C(=O)N2[C@@H]1c1cccc(OCCO)c1,0.288
10,NCCCCCNC(=O)[C@@H]1C[C@@H]2C(=O)N3CCC[C@H]3C(=O)N2[C@@H]1c1ccc(O)cc1,0.955
11,COc1cc(NN2C(C(O)c3ccccc3)C=CC3C(=O)N(C)C(=O)C32)cc(OC)c1OC (configuration not stated),1.23
12,CC=CC(O)C1C=CC2C(=O)NC(=O)C2N1Nc1ccccn1 (configuration not stated),0.0489
13,COCCOC(=O)N1C(=O)[C@@]2(c3ccccc31)[C@H](c1ccccc1OCCO)N1[C@H](c3ccccc3)[C@H](c3ccccc3)OC(=O)[C@H]1[C@@H]2C(N)=O,0.64
14,COc1cc(NN2C(C(O)c3ccc(I)cc3)C=CC3C(=O)N(c4ccccc4)C(=O)C32)cc(OC)c1OC (configuration not stated),1.39
15,[N-]=[N+]=NCc1ccccc1[C@@H]1OC(c2ccc(OCCCO)cc2)=N[C@]1(Cc1ccccc1N=[N+]=[N-])C(=O)NCCN1CCOCC1,0.445
16,C=C(/C(=C/C[C@H](OC(=O)c1ccncc1)c1ccccc1OCCO)c1cnc2ccccc2c1)C(C)C,0.846
17,C=CCNC(=O)[C@@H]1[C@H]2C(=O)O[C@H](c3ccccc3)[C@H](c3ccccc3)N2[C@H](c2ccc(OCCO)cc2)[C@@]12C(=O)N(C(=O)OCCOC)c1ccc(C#CCCO)cc12,0.719
18,C=C[C@H](C)[C@H](OC(=O)Nc1ccc(OC)cc1)c1ccc(OCCO)cc1,-0.647
19,COc1ccc(C#Cc2ccc3c(c2)[C@]2(C(=O)N3)[C@H](C(=O)N3CCCCCCC3)[C@H]3C(=O)O[C@H](c4ccccc4)[C@H](c4ccccc4)N3[C@@H]2c2ccc(O)cc2)cc1,0.983
20,NCCCCCNC(=O)[C@H]1C[C@H]2C(=O)N[C@@H](Cc3ccccc3)C(=O)N2[C@H]1c1ccc(O)cc1,0.81
21,CC(C)c1ccc(NN2C(C(O)Cc3ccccc3)C=CC3C(=O)N(c4ccccc4)C(=O)C32)cc1 (configuration not stated),0.797
22,Cc1ccc(S[C@]2(C(=O)NCc3ccccc3)CC(=O)N(Cc3cc(C(F)(F)F)cc(C(F)(F)F)c3)[C@@H]2c2ccc(CO)cc2I)cc1,-0.799
23,COCCCNC(=O)[C@@]1(c2ccc([N+](=O)[O-])cc2)CC(=O)N(C(C)C)[C@@H]1c1ccc(CO)cc1,0.174
24,CN1C(=O)C2C=CC(C(O)c3ccc(I)cc3)N(Nc3ccccc3)C2C1=O (configuration not stated),0.86
25,CCOC(=O)C1=C[C@@H](c2ccccc2)N(S(=O)(=O)c2ccc(C)cc2)[C@H]1c1ccccc1,0.197
26,CC1CC/C=C\[C@H]2OC34C=CCN(C(C)(C)C)C(=O)[C@H]3N(C(CO)C(C)C)C(=O)[C@@H]4C2C(=O)O1 (some centres not stated),-0.324
27,COC(=O)[C@@]1(Cc2ccc(F)cc2)[C@H]2c3cc(C(=O)N4CCCC4)n(CC4CC4)c3C[C@H]2CN1C(=O)c1ccccc1,0.718

# Molecular target: Luciferin 4-monooxygenase (Photinus pyralis) (UniProt P08659)
# Sequence (P08659 whole entry, looked up): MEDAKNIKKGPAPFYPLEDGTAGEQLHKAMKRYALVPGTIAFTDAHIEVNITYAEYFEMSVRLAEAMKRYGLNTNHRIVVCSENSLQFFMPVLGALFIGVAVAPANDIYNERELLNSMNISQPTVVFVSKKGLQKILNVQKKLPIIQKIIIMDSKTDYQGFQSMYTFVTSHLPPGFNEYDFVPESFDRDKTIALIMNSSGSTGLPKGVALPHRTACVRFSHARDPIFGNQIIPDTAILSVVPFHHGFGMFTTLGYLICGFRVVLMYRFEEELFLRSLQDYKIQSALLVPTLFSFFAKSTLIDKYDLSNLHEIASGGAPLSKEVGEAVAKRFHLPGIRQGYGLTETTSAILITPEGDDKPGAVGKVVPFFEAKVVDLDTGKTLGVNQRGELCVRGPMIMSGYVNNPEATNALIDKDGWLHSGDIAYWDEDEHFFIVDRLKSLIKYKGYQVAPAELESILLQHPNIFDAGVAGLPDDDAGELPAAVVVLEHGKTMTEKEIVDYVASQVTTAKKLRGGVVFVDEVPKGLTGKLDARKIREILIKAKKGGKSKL
# Test: inhibition of purified Photinus pyralis luciferase – biochemical, luminescence, purified enzyme, 2006 set, primary screen (AID 1141);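 note: cell-free assay with purified firefly luciferase at 100 ng per well in PBS; test concentration not given here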
# Settings: purified firefly luciferase, SteadyGlo luminescence, 30 min; higher = more signal, called active from +8 up or from −8 down
row,Structure (SMILES),z-score
1,COCCCNC(=O)[C@@H]1c2ccccc2C(=O)N(C2Cc3ccccc3C2)[C@H]1c1ccc(CO)cc1,-0.714 (inactive)
2,COc1ccc([Si](C)(C)[C@H]2[C@H](CCO)O[C@@]3(C(=O)N(Cc4ccccc4)c4ccc(N5CCOC5=O)cc43)[C@@H]2C)cc1,0.446 (inactive)
3,C[C@@]12COC[C@]13C=C(Br)[C@H](C2)[C@@]1(CO1)C3=O,0.198 (inactive)
4,Nc1cc(Br)ccc1C(=O)O,-1.1 (inactive)
5,COC(=O)[C@@]1(Cc2ccccc2)[C@H]2c3cc(C(=O)N(C)C)n(CCn4cc([N+](=O)[O-])nc4C)c3C[C@H]2CN1C(=O)c1ccccc1,-0.0637 (inactive)
6,C=C(/C(=C/C[C@@H](OC(C)=O)c1ccc(CO)o1)c1cc(C(=O)OC)ccc1OC)C(C)C,-3.52 (inactive)
7,CC(C)C(=C=CC[C@H](O)c1cccc(OCCO)c1)CCO,0.371 (inactive)
8,C=CCN1C(=O)[C@]2(O[C@H](CCO)[C@@H]([Si](C)(C)c3ccc(OC)cc3)[C@@H]2C)c2cc(NC(=O)c3ccc(OC)cc3)ccc21,-0.772 (inactive)
9,CC(=O)NCCCC[C@@H]1NC(=O)[C@@H]2C[C@H](C(=O)NCCCCCCN)[C@H](c3cccc(OCCO)c3)N2C1=O,-0.352 (inactive)
10,CN(C)CCCCNC(=O)[C@H]1C[C@H]2C(=O)N[C@@H](CCCC[N+](C)(C)C)C(=O)N2[C@H]1c1ccc(O)cc1,0.0252 (inactive)
11,CC(C)N1CC=CC23O[C@@H]4/C=C\CCCOC(=O)C4[C@H]2C(=O)N(CCCCCCO)[C@@H]3C1=O (some centres not stated),-1.88 (inactive)
12,O=C(CS)NCCCCCCNC(=O)[C@@H]1C[C@@H]2C(=O)NCC(=O)N2[C@@H]1c1ccc(O)cc1,-1.38 (inactive)
13,COc1ccc([Si](C)(C)[C@H]2[C@H](CCO)O[C@@]3(C(=O)N(Cc4ccccc4)c4ccc(N5C(=O)c6ccccc6Oc6ccccc65)cc43)[C@@H]2C)cc1,0.666 (inactive)
14,NC(=O)[C@H]1[C@@H]2C(=O)O[C@@H](c3ccccc3)[C@@H](c3ccccc3)N2[C@@H](c2ccc(O)cc2)[C@]12C(=O)Nc1ccccc12,-0.794 (inactive)
15,[N-]=[N+]=NCc1ccccc1[C@@H]1OC(c2ccc(OCCCO)cc2)=N[C@]1(Cc1ccccc1)C(=O)NCCN1CCOCC1,-1.94 (inactive)
16,O=C1C2C=CC(C(O)c3ccc4c(c3)OCO4)N(Nc3ccccc3)C2C(=O)N1c1ccccc1 (configuration not stated),0.465 (inactive)
17,O=C(CS)NCCCCCNC(=O)[C@@H]1C[C@@H]2C(=O)N[C@@H](Cc3ccccc3)C(=O)N2[C@@H]1c1cccc(OCCO)c1,-1.97 (inactive)
18,NCCCCCNC(=O)[C@@H]1C[C@@H]2C(=O)N3CCC[C@H]3C(=O)N2[C@@H]1c1ccc(O)cc1,-0.444 (inactive)

row,Structure (SMILES),z-score
1,COc1cc(NN2C(C(O)c3ccccc3)C=CC3C(=O)N(C)C(=O)C32)cc(OC)c1OC (configuration not stated),-1.69 (inactive)
2,CC=CC(O)C1C=CC2C(=O)NC(=O)C2N1Nc1ccccn1 (configuration not stated),-0.0429 (inactive)
3,COCCOC(=O)N1C(=O)[C@@]2(c3ccccc31)[C@H](c1ccccc1OCCO)N1[C@H](c3ccccc3)[C@H](c3ccccc3)OC(=O)[C@H]1[C@@H]2C(N)=O,0.0559 (inactive)
4,COc1cc(NN2C(C(O)c3ccc(I)cc3)C=CC3C(=O)N(c4ccccc4)C(=O)C32)cc(OC)c1OC (configuration not stated),-0.285 (inactive)
5,[N-]=[N+]=NCc1ccccc1[C@@H]1OC(c2ccc(OCCCO)cc2)=N[C@]1(Cc1ccccc1N=[N+]=[N-])C(=O)NCCN1CCOCC1,-2.82 (inactive)
6,C=C(/C(=C/C[C@H](OC(=O)c1ccncc1)c1ccccc1OCCO)c1cnc2ccccc2c1)C(C)C,-0.177 (inactive)
7,C=CCNC(=O)[C@@H]1[C@H]2C(=O)O[C@H](c3ccccc3)[C@H](c3ccccc3)N2[C@H](c2ccc(OCCO)cc2)[C@@]12C(=O)N(C(=O)OCCOC)c1ccc(C#CCCO)cc12,-11.1 (active)
8,C=C[C@H](C)[C@H](OC(=O)Nc1ccc(OC)cc1)c1ccc(OCCO)cc1,-6.74 (inactive)
9,COc1ccc(C#Cc2ccc3c(c2)[C@]2(C(=O)N3)[C@H](C(=O)N3CCCCCCC3)[C@H]3C(=O)O[C@H](c4ccccc4)[C@H](c4ccccc4)N3[C@@H]2c2ccc(O)cc2)cc1,0.103 (inactive)
10,NCCCCCNC(=O)[C@H]1C[C@H]2C(=O)N[C@@H](Cc3ccccc3)C(=O)N2[C@H]1c1ccc(O)cc1,-1.35 (inactive)
11,CC(C)c1ccc(NN2C(C(O)Cc3ccccc3)C=CC3C(=O)N(c4ccccc4)C(=O)C32)cc1 (configuration not stated),-0.959 (inactive)
12,Cc1ccc(S[C@]2(C(=O)NCc3ccccc3)CC(=O)N(Cc3cc(C(F)(F)F)cc(C(F)(F)F)c3)[C@@H]2c2ccc(CO)cc2I)cc1,-0.461 (inactive)
13,COCCCNC(=O)[C@@]1(c2ccc([N+](=O)[O-])cc2)CC(=O)N(C(C)C)[C@@H]1c1ccc(CO)cc1,-0.985 (inactive)
14,CN1C(=O)C2C=CC(C(O)c3ccc(I)cc3)N(Nc3ccccc3)C2C1=O (configuration not stated),-0.431 (inactive)
15,CCOC(=O)C1=C[C@@H](c2ccccc2)N(S(=O)(=O)c2ccc(C)cc2)[C@H]1c1ccccc1,1.94 (inactive)
16,CC1CC/C=C\[C@H]2OC34C=CCN(C(C)(C)C)C(=O)[C@H]3N(C(CO)C(C)C)C(=O)[C@@H]4C2C(=O)O1 (some centres not stated),-0.0671 (inactive)
17,COC(=O)[C@@]1(Cc2ccc(F)cc2)[C@H]2c3cc(C(=O)N4CCCC4)n(CC4CC4)c3C[C@H]2CN1C(=O)c1ccccc1,1.35 (inactive)
